Most compounds without a hit are left out; they make up all but 12% or so of the library.
G9a inh: inhibitors of human histone lysine methyltransferase G9a; Q96KQ7; G9a H3K9 monomethylation, AlphaScreen, 2 h; Potency, µM (series often up to 102 µM), actives largely listed as inhibitors; 350,000 compounds, 8.8% hits; AID 504332; note: nearly all actives have a fitted effect of over 75% in size
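Chemiluminescent proximity detection of H3K9 monomethylation, read after 10 min bead incubation in the dark. Reaction: 20 nM G9a, 500 nM biotin-H3K9 peptide, 20 uM SAM cofactor, 2 h, room temperature, following 15 min enzyme-compound preincubation.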
JMJD2A Tudor inh: inhibitors of human JMJD2A Tudor domain; AlphaScreen JMJD2A-Tudor / H3K4me3 peptide binding; AID 504339; 390,000 compounds, 4.4% hits; Potency, µM (titrated, usually from 114 µM), usual class: inhibitors; O75164; note: nearly all actives have a fitted effect of over 50% in size
BAZ2B block: BAZ2B (human) inhibition. Q9UIF8. AlphaScreen BAZ2B-H3K14Ac peptide displacement. Potency, µM (series often up to 114 µM), most hits filed as inhibitors. 360,000 compounds, 4.4% hits; note: nearly all actives have a fitted effect of over 60% in size
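Protein-peptide AlphaScreen: BAZ2B 50 nM, b-H3K14Ac 50 nM, 1x PBS pH 7.4 + 0.01% Tween-20. Preincubation 30 min RT; cpd 30 min RT (top 110 uM); beads 20 min RT, light-protected.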
PLK1 PBD block: inhibitors of human PLK1 polo-box domain binding | Potency, µM, usual class: inhibitors | 360,000 compounds, 2.8% hits | Plk1 PBD binding of FITC phosphopeptide, fluorescence polarization | AID 720504 | P53350; note: series mostly up to about 57 µM; nearly all actives have a fitted effect of over 65% in size
PI5P4K alpha inh: PI5P4K alpha (human) kinase inhibition; P48426; PI5P4Kalpha enzyme, ADP-Glo luminescence, 60 min; active compounds read low; max response, %; 330,000 compounds, 1.2% hits; AID 652105; active = max response of -50% or lower; inconclusive = between -30% and -50%; inactive = -30% or higher; note: value at the top dose of about 77 µM
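ADP-Glo luminescence end-point after a 60 min room-temperature kinase reaction. PI5P4Kalpha and substrate in HEPES pH 7.4 buffer with EGTA, 0.1% CHAPS and 5% DMSO; ATP at 5 microM final.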
HP1b binding inh: HP1-beta chromodomain-methylated histone interaction inhibition; 390,000 compounds, 0.56% hits; Potency, µM (titrated, usually from 114 µM), usual class: inhibitors; P83916; AlphaScreen HP1-beta / biotin-H3K9me3 peptide binding; note: nearly all actives have a fitted effect of over 70% in size
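HP1-beta protein (50 nM final) preincubated 30 min at room temperature with biotinylated H3(1-18)K9me3 peptide (50 nM) in PBS pH 7.4, 0.01% Tween-20, then compound added for 30 min. AlphaScreen streptavidin donor/nickel chelate acceptor beads (10 ug/mL final), 30 min dark, luminescence read.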
ADP-Glo interf: interferes with ADP-Glo detection without enzyme present. ADP-Glo detection counter-screen, luciferase luminescence, no enzyme. shares compounds with PI5P4K alpha inh. Potency, µM (highest dose often 76.9 µM), actives largely listed as inhibitors. 1,100 tested, under 10 active
Hits are given with their value; i = inactive; ? = inconclusive; nt = no result given; [ ] = another dose, or the depositor's remark. Unless noted, calls come from the whole dose curve; as a rule, active = well fitted curve in the direction sought with a large enough effect; inconclusive = small, poorly fitted or top-dose-only effect, or another doubt; inactive = no such curve, though single readings can be large; an effect the other way counts as inactive or inconclusive.

SMILES	G9a inh	JMJD2A Tudor inh	BAZ2B block	PLK1 PBD block	PI5P4K alpha inh	HP1b binding inh	ADP-Glo interf
COC(=O)c1ccc2nc(-c3ccc(OC)c(OC)c3)c(Cc3cccc(F)c3)n2c1	nt	nt	nt	i	i	nt	nt
O=C(c1ccc(-c2ccc([N+](=O)[O-])cc2)o1)N1CCN(S(=O)(=O)c2cccs2)CC1	i[12.7 µM]	i	i	i	-51	i	i
COC(=O)C1CCN(C(=O)c2cc(-c3ccco3)nc3ccccc23)CC1	nt	28µM	nt	30µM	-82	?	i
Cc1noc(C)c1CCC(=O)N1CCCC(CCC(=O)NCc2ccc(F)c(F)c2)C1 (stereo not drawn)	?	100µM	i	i	-61	?	i
Cc1ccc(NC2Sc3ccccc3NC2=O)cc1 (stereo not drawn)	1.8µM	50µM	i	9.5µM	-63	45µM	i
N#Cc1ccc(NCCc2ccccn2)c([N+](=O)[O-])c1	nt	i	i	i	i	i	nt
O=C(CCC1CCCN(C(=O)CCC(F)(F)F)C1)NCc1ccc(F)c(F)c1 (stereo not drawn)	i	i	i	i	i	i	nt
CC(=O)c1ccc(NC(=O)CC2Nc3cccc4cccc(c34)NC2=O)cc1 (stereo not drawn)	?	?	?	i	-54	i	i
COc1ccccc1N1CCN(C(=O)Nc2ccc([N+](=O)[O-])cc2)CC1	i	i	i	i	i	i	nt
COc1ccc2[nH]c(=O)c(CN(Cc3nnnn3Cc3ccco3)C3CCCCC3)cc2c1	40µM	?	50µM	?	-59	i	i
CCN(Cc1ccccc1)C(=O)COC(=O)[C@@H]1CCCN1C(=O)c1cccs1	nt	i	nt	i	i	i	nt
COc1ccc(-c2cn3cc(C(F)(F)F)cc(Cl)c3n2)cc1	i[12.7 µM]	i	i	i	i	i	nt
COc1ccc(Cn2c(=O)c3cccnc3n(CC(=O)Nc3c(C)cc(C)cc3C)c2=O)cc1	i	i	i	nt	nt	i	nt
CC(=O)c1ccc(N2CCN(C(=O)c3ccccc3SCC(=O)NCc3ccco3)CC2)c(F)c1	nt	i	nt	i	i	i	nt
Nc1nc(Nc2ccccc2F)sc1C(=O)c1ccccc1	i[0.501 µM]	?	45µM	i	-91	i	i
O=C(Nc1ccc(Br)cc1)C1CCN(S(=O)(=O)c2cccc3nsnc23)CC1	i	i	nt	nt	nt	i	nt
COc1ccc(-c2cc(C(=O)N3CCN(c4ncccn4)CC3)c3ccccc3n2)c(OC)c1	?	i	i	i	i	i	nt
COc1cccc(NS(=O)(=O)c2ccc3c(c2)C2C=CCC2C(c2ccc(C(=O)O)cc2)N3)c1 (stereo not drawn)	7.9µM	45µM	45µM	?	-66	?	i
COc1ccc(NC(=O)c2cc(-c3ccco3)nc3ccccc23)cc1S(=O)(=O)N1CCOCC1	nt	?	45µM	21µM	-59	?	i
O=C(CC[C@H]1O[C@@H](n2cnc3c(NC(=O)c4ccccc4)ncnc32)[C@H](O)[C@@H]1O)NCc1cccc2ccccc12	nt	nt	nt	i	i	nt	nt
Cc1cccc(NS(=O)(=O)c2ccc3c(c2)CC(C)N3C(=O)C2CCC2)c1C (stereo not drawn)	i	i	i	nt	nt	i	nt
CCCc1nc2ccc(N)cc2c(=O)n1Cc1ccccc1Cl	i	i	i	i	i	i	nt
Cc1ccn(CCNC(=O)C2CCC(=O)N(CCc3ccc(Cl)cc3)C2)n1 (stereo not drawn)	i	i	i	i	i	i	nt
Nc1nc(Nc2cccc(Cl)c2)nc(NCc2ccco2)c1[N+](=O)[O-]	?	?	?	i	-54	i	i
O=C(c1ccco1)N1CCN(c2ncnc3c2[nH]c2ccc(Br)cc23)CC1	i	i	i	i	-50	i	i
SMILES	G9a inh	JMJD2A Tudor inh	BAZ2B block	PLK1 PBD block	PI5P4K alpha inh	HP1b binding inh	ADP-Glo interf
O=C(CSc1nc2ccc(Cl)cc2[nH]1)N1CCN(C(=O)c2ccco2)CC1	?	i	i	?	-65	i	i
O=c1[nH]c(-c2ccc(Cl)cc2)cs1	i	i	nt	i	i	i	nt
Cc1cc(/C=N/NC(=O)C(=O)N2CCCC2)c(C)n1-c1cccc(Br)c1	?	?	i	i	i	i	nt
COCCNc1nc(NCC2CCCCC2)c2sc(-c3ccccc3)cc2n1	nt	nt	nt	i	nt	nt	i
O=C(CSc1ncnc2sc3c(c12)CCC3)N1CCOCC1	i	?	?	i	-54	i	i
CCOC(=O)c1ccc(NC(=O)CC2C(=O)N(c3cccc(OC)c3)C(=O)N2Cc2cccnc2)cc1 (stereo not drawn)	i	i	i	nt	nt	i	nt
CCN(C(=O)CSc1nnc(-c2ccc(C)cc2)n1N)c1c(N)n(Cc2ccccc2)c(=O)[nH]c1=O	?	i	i	i	i	i	nt
Cc1ccc2cc(CCl)c(Cl)nc2c1	i[12.7 µM]	i	?	i	-79	i	i
COCCNC(=O)Cn1cc(S(=O)(=O)Cc2ccccc2Cl)c2ccccc21	i	i	i	nt	nt	i	nt
CCCCCCCNC(=O)C1(CC2CC(c3ccc(Cl)cc3)=NO2)CCNCC1 (stereo not drawn)	?	i	i	i	i	i	nt
COc1ccc(NC(C)=O)cc1NC(=O)CSc1nc2ncccc2[nH]1	i	?	i	3µM	-55	i	i
O=C(Nc1nnc(COc2ccc(Cl)cc2)s1)c1cccs1	?	i[11.4 µM]	i	2.7µM	-57	?	i
COc1ccc(OC)c(CCNC(=O)c2cnn(-c3ccccc3)c2-n2cccc2)c1	i	?	i	nt	nt	i	nt
S=C(NCc1ccco1)NCc1ccco1	nt	56µM	nt	6µM	-76	35µM	i
COCc1cc(=O)n2[nH]c(-c3ccsc3-n3c(C)ccc3C)cc2n1	i	i[11.4 µM]	?	?	-54	i	i
Cc1cc2nc(-c3ccccc3)c(Cc3ccsc3)n2c(C)c1Br	nt	nt	nt	i	i	nt	nt
CCN1CCN(Cc2nc3ccc([N+](=O)[O-])cc3c(=O)n2-c2ccc(OC)cc2OC)CC1	i	i	i	i	i	i	nt
COc1cccc2c1Oc1cc([N+](=O)[O-])cc(N(C)C(C)=O)c1C=C2	i	i	i	i	i	i	nt
CC(C)(C)c1csc(NC(=O)c2ccc3nccnc3c2)n1	nt	i	i	i	-52	i	i
O=S(=O)(c1ccccc1)c1nc(-c2ccco2)oc1N1CCCCCC1	?	i[11.4 µM]	40µM	7.5µM	-53	8.9µM	i
CCC(C)n1c(SCC(=O)Nc2ccc3[nH]c(=O)[nH]c3c2)nc2ccccc2c1=O (stereo not drawn)	?	i	i	i	-50	i	i
CC(=Nc1ccc(C)cc1)c1sc2ccccc2c1O	?	?	?	i	nt	i	nt
O=S(=O)(c1ccc2c(c1)CCCC2)N1CCN(c2nc(-c3cccs3)nc3ccccc23)CC1	nt	i	nt	nt	nt	i	nt
CCOC(=O)c1ccc(NC(=S)NC(=O)C2CCCC2)cc1	i	i	i	i	i	i	nt
O=C(c1ccc(COc2ccc3c(c2)CCC3)o1)N1CCN(c2ccccc2)CC1	nt	?	nt	i	nt	i	nt
COc1ccc(S(=O)(=O)N2C[C@@H](O)COC[C@@H]3O[C@H](CC(=O)NCCCN4CCOCC4)CC[C@H]32)cc1	nt	nt	nt	i	i	nt	nt

Source: PubChem BioAssay
